# Measured values reported in PubChem BioAssay AID1159580 (chemical genetic matrix, 2015).
# Hit rate of the full screen: of about 5,500 compounds, about 2,000 (36%) were called active. About 18% were inconclusive and are not listed. This is one part of the list. Unmarked numbers belong to inactive results. Cut-off read from the data, not from the text of the source: active = normalized growth mostly below about 0.91 (no sharp cut-off); inconclusive = no clear call, values can overlap the other calls; inactive = mostly above about 0.92.
# Assay: chemical genetic growth profiling, strain panel (AID 1159580);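 note: tested at 20 µM; growth read once vehicle control cultures reached saturation at 30 °C; 1 = growth at the plate median or of vehicle wells; lower values mean less growth of the strain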
# Conditions: growth OD
# [1] = S. cerevisiae deletion strains, locus YDL101C, strain DUN1, hits give low values
# [2] = S. cerevisiae deletion strains, locus YHR030C, strain SLT2, hits give low values
compound,measurement,setting,value
COc1cc2nc(-c3cccs3)oc(=O)c2cc1OC,normalized growth,"S. cerevisiae deletion strains, locus YAL013W, strain DEP1, hits give low values",0.984
same,normalized growth,"S. cerevisiae deletion strains, locus YBR229C, strain ROT2, hits give low values",0.984
same,normalized growth,[1],0.987
same,normalized growth,"S. cerevisiae deletion strains, locus YDR150W, strain NUM1, hits give low values",0.908
same,normalized growth,"S. cerevisiae deletion strains, locus YEL061C, strain CIN8, hits give low values",0.981
same,normalized growth,"S. cerevisiae deletion strains, locus YGR078C, strain PAC10, hits give low values",0.987
same,normalized growth,"S. cerevisiae deletion strains, locus YGR229C, strain SMI1, hits give low values",1
same,normalized growth,[2],0.864
same,normalized growth,"S. cerevisiae deletion strains, locus YHR087W, strain rtc3, hits give low values",0.985
same,normalized growth,"S. cerevisiae deletion strains, locus YJL187C, strain SWE1, hits give low values",0.999
same,normalized growth,"S. cerevisiae deletion strains, locus YJR043C, strain POL32, hits give low values",0.978
same,normalized growth,"S. cerevisiae deletion strains, locus YJR075W, strain HOC1, hits give low values",0.971
same,normalized growth,"S. cerevisiae deletion strains, locus YLR039C, strain RIC1, hits give low values",0.999
same,normalized growth,"S. cerevisiae deletion strains, locus YLR058C, strain SHM2 (second series), hits give low values",0.994
same,normalized growth,"S. cerevisiae deletion strains, locus YLR085C, strain ARP6, hits give low values",0.936
same,normalized growth,"S. cerevisiae deletion strains, locus YLR262C, strain YPT6, hits give low values",1.01
same,normalized growth,"S. cerevisiae deletion strains, locus YML094W, strain GIM5, hits give low values",0.978
same,normalized growth,"S. cerevisiae deletion strains, locus YMR219W, strain ESC1, hits give low values",0.994
same,normalized growth,"S. cerevisiae deletion strains, locus YMR263W, strain SAP30, hits give low values",0.9
same,normalized growth,"S. cerevisiae deletion strains, locus YMR307W, strain GAS1, hits give low values",0.945
same,normalized growth,"S. cerevisiae deletion strains, locus YNL153C, strain GIM3, hits give low values",0.971
same,normalized growth,"S. cerevisiae deletion strains, locus YNL298W, strain CLA4 (second series), hits give low values",0.993
same,normalized growth,"S. cerevisiae deletion strains, locus YNL322C, strain KRE1, hits give low values",0.984
same,normalized growth,"S. cerevisiae deletion strains, locus YNR030W, strain Alg12, hits give low values",0.983
same,normalized growth,"S. cerevisiae deletion strains, locus YPL055C, strain LGE1, hits give low values",1.11
same,normalized growth,"S. cerevisiae deletion strains, locus YPL241C, strain CIN2, hits give low values",0.976
same,normalized growth,"S. cerevisiae deletion strains, locus YPR135W, strain CTF4, hits give low values",0.879
same,normalized growth,"S. cerevisiae strains, strain wild type, hits give low values",1
Cc1ccc2nc(-c3ccc([N+](=O)[O-])o3)oc(=O)c2c1,normalized growth,"S. cerevisiae deletion strains, locus YAR019C, strain CDC15, hits give low values",0.0888 (active)
same,normalized growth,"S. cerevisiae deletion strains, locus YBL105C, strain PKC1, hits give low values",0.0913 (active)
same,normalized growth,"S. cerevisiae deletion strains, locus YBR135W, strain CKS1, hits give low values",0.193 (active)
same,normalized growth,"S. cerevisiae deletion strains, locus YBR136W, strain MEC1, hits give low values",0.181 (active)
same,normalized growth,"S. cerevisiae deletion strains, locus YBR160W, strain CDC28, hits give low values",0.231 (active)
same,normalized growth,"S. cerevisiae deletion strains, locus YDL017W, strain CDC7, hits give low values",0.259 (active)
same,normalized growth,"S. cerevisiae deletion strains, locus YDL028C, strain MPS1, hits give low values",0.595 (active)
same,normalized growth,[1],0.162 (active)
same,normalized growth,"S. cerevisiae deletion strains, locus YDL214C, strain PRR2, hits give low values",0.1 (active)
same,normalized growth,"S. cerevisiae deletion strains, locus YDR226W, strain ADK1, hits give low values",0.361 (active)
same,normalized growth,"S. cerevisiae deletion strains, locus YDR477W, strain SNF1, hits give low values",0.0976 (active)
same,normalized growth,"S. cerevisiae deletion strains, locus YER123W, strain YCK3, hits give low values",0.14 (active)
same,normalized growth,"S. cerevisiae deletion strains, locus YER133W, strain GLC7, hits give low values",0.116 (active)
same,normalized growth,"S. cerevisiae deletion strains, locus YFL009W, strain cdc4, hits give low values",0.37 (active)
same,normalized growth,"S. cerevisiae deletion strains, locus YFL029C, strain CAK1, hits give low values",0.124 (active)
same,normalized growth,"S. cerevisiae deletion strains, locus YFR019W, strain FAB1, hits give low values",0.112 (active)
same,normalized growth,"S. cerevisiae deletion strains, locus YFR028C, strain CDC14, hits give low values",0.149 (active)
same,normalized growth,"S. cerevisiae deletion strains, locus YGR040W, strain KSS1, hits give low values",0.109 (active)
same,normalized growth,"S. cerevisiae deletion strains, locus YGR052W, strain FMP48, hits give low values",0.112 (active)
same,normalized growth,"S. cerevisiae deletion strains, locus YGR092W, strain DBF2, hits give low values",0.108 (active)
same,normalized growth,[2],0.141 (active)
same,normalized growth,"S. cerevisiae deletion strains, locus YHR079C, strain IRE1, hits give low values",0.139 (active)
same,normalized growth,"S. cerevisiae deletion strains, locus YHR082C, strain KSP1, hits give low values",0.131 (active)
same,normalized growth,"S. cerevisiae deletion strains, locus YHR205W, strain SCH9, hits give low values",0.00195 (active)
same,normalized growth,"S. cerevisiae deletion strains, locus YIL147C, strain SLN1, hits give low values",0.52 (active)
same,normalized growth,"S. cerevisiae deletion strains, locus YJL095W, strain BCK1, hits give low values",0.121 (active)
same,normalized growth,"S. cerevisiae deletion strains, locus YJL157C, strain FAR1, hits give low values",0.0957 (active)
same,normalized growth,"S. cerevisiae deletion strains, locus YJR016C, strain ILV3, hits give low values",0.376 (active)
same,normalized growth,"S. cerevisiae deletion strains, locus YJR066W, strain TOR1 (second series), hits give low values",0.103 (active)
same,normalized growth,"S. cerevisiae deletion strains, locus YJR066W, strain TOR1, hits give low values",0.121 (active)
same,normalized growth,"S. cerevisiae deletion strains, locus YKL048C, strain ELM1, hits give low values",0.119 (active)
same,normalized growth,"S. cerevisiae deletion strains, locus YKL067W, strain YNK1, hits give low values",0.138 (active)
same,normalized growth,"S. cerevisiae deletion strains, locus YKL101W, strain HSL1, hits give low values",0.107 (active)
same,normalized growth,"S. cerevisiae deletion strains, locus YKL193C, strain SDS22, hits give low values",0.142 (active)
same,normalized growth,"S. cerevisiae deletion strains, locus YKL203C, strain TOR2, hits give low values",0.101 (active)
same,normalized growth,"S. cerevisiae deletion strains, locus YLR113W, strain HOG1, hits give low values",0.157 (active)
same,normalized growth,"S. cerevisiae deletion strains, locus YLR133W, strain CKI1, hits give low values",0.0945 (active)
same,normalized growth,"S. cerevisiae deletion strains, locus YLR403W, strain SFP1, hits give low values",0.000914 (active)
same,normalized growth,"S. cerevisiae deletion strains, locus YML070W, strain DAK1, hits give low values",0.12 (active)
same,normalized growth,"S. cerevisiae deletion strains, locus YMR001C, strain CDC5, hits give low values",0.127 (active)
same,normalized growth,"S. cerevisiae deletion strains, locus YMR205C, strain PFK2 (second series), hits give low values",0.11 (active)
same,normalized growth,"S. cerevisiae deletion strains, locus YMR277W, strain FCP1, hits give low values",0.124 (active)
same,normalized growth,"S. cerevisiae deletion strains, locus YNL006W, strain LST8, hits give low values",0.0975 (active)
same,normalized growth,"S. cerevisiae deletion strains, locus YNL020C, strain ARK1, hits give low values",0.105 (active)
same,normalized growth,"S. cerevisiae deletion strains, locus YNL161W, strain CBK1, hits give low values",0.142 (active)
same,normalized growth,"S. cerevisiae deletion strains, locus YNL183C, strain NPR1, hits give low values",0.118 (active)
same,normalized growth,"S. cerevisiae deletion strains, locus YNL207W, strain RIO2, hits give low values",0.12 (active)
same,normalized growth,"S. cerevisiae deletion strains, locus YNL222W, strain SSU72, hits give low values",0.101 (active)
same,normalized growth,"S. cerevisiae deletion strains, locus YNL307C, strain MCK1 (second series), hits give low values",0.1 (active)
same,normalized growth,"S. cerevisiae deletion strains, locus YOL078W, strain AVO1, hits give low values",0.164 (active)
same,normalized growth,"S. cerevisiae deletion strains, locus YOL136C, strain PFK27, hits give low values",0.19 (active)
same,normalized growth,"S. cerevisiae deletion strains, locus YOR061W, strain CKA2, hits give low values",0.0958 (active)
same,normalized growth,"S. cerevisiae deletion strains, locus YOR119C, strain RIO1, hits give low values",0.123 (active)
same,normalized growth,"S. cerevisiae deletion strains, locus YOR231W, strain MKK1, hits give low values",0.127 (active)
same,normalized growth,"S. cerevisiae deletion strains, locus YOR329C, strain SCD5, hits give low values",0.0982 (active)
same,normalized growth,"S. cerevisiae deletion strains, locus YPL031C, strain PHO85, hits give low values",0.102 (active)
same,normalized growth,"S. cerevisiae deletion strains, locus YPL153C, strain RAD53, hits give low values",0.136 (active)
same,normalized growth,"S. cerevisiae deletion strains, locus YPL204W, strain HRR25, hits give low values",0.116 (active)
same,normalized growth,"S. cerevisiae deletion strains, locus YPL209C, strain IPL1, hits give low values",0.179 (active)
same,normalized growth,"S. cerevisiae deletion strains, locus YPL256C, strain CLN2, hits give low values",0.174 (active)
same,normalized growth,"S. cerevisiae deletion strains, locus YPR025C, strain CCL1, hits give low values",0.119 (active)
same,normalized growth,"S. cerevisiae deletion strains, locus YPR111W, strain DBF20, hits give low values",0.32 (active)
same,normalized growth,"S. cerevisiae deletion strains, strain NNK1, hits give low values",0.93
same,normalized growth,"S. cerevisiae deletion strains, strain TSCII, hits give low values",0.106 (active)
